Out of some 1,300 compounds screened, about 850 (65%) were called active. Not shown: some 1% with an inconclusive outcome. The rule behind the calls is not given here. So high a share suggests a set chosen from earlier hits. A selection follows. Entries with a potency or affinity are not part of this list.

Here are results for 32 molecules from PubChem BioAssay AID588345 (Broad Institute, 2011).

The target in this assay is Dual specificity tyrosine-phosphorylation-regulated kinase 1A (Rattus norvegicus) (UniProt Q63470). The assay is described as follows: Dyrk1A enzyme activity inhibition – biochemical, cherry-pick, plate reader, 2124-01, dose response (AID 588345). Particulars: Dyrk1A kinase biochemical assay; series mostly up to 12 µM; activity change, negative = inhibition: at the top concentration.
`Oc1ccc2c(ccc3[nH]cnc32)c1`: the “activity change, negative = inhibition” value was -2.1% (inactive).
The value for `COC(=O)NNC(=O)COc1ccc(Cl)cc1` was -0.602% (inactive); that for `NNc1nccc(Nc2ccccc2C(=O)O)n1` was -81.3% (inactive); that for `COc1nc(C)ccc1-c1noc(-c2ccccn2)n1` was -4.21% (inactive).
Under `O=C(Cn1cc(COc2ccccc2C(F)(F)F)nn1)c1ccc(O)cc1` stands -13.4% (inactive); under `Cc1ccsc1/C=N/Nc1ncnc2nc[nH]c12`, -0.099% (inactive).
Under `Fc1ccccc1/C=N/Nc1ncnc2nc[nH]c12` stands 11.1% (inactive).
With `CCCCNC(=S)Nc1ccc2cn[nH]c2c1`, the “activity change, negative = inhibition” value is -0.332% (inactive).
Under `O=C1C=CC(O)(c2cc(=O)c3c(O)cc(O)cc3o2)C=C1` stands -5.93% (inactive); under `O=c1c2c(O)cc(O)cc2oc2c(O)ccc(O[C@H]3O[C@@H](CO)[C@H](O)[C@@H](O)[C@@H]3O)c12`, 13.6% (inactive); under `CS(=O)(=O)Nc1ccc(-c2ccc(/C=C3\SC(N)=NC3=O)o2)cc1`, -4.55% (inactive).
Consider `COc1ccc2c(Cl)c(C(N)=O)sc2c1`, for which the “activity change, negative = inhibition” value is 0.271% (inactive).
Turning to `CSc1nc(SCC(=O)NCc2ccco2)c2c3c(sc2n1)CN(C)CC3`, the “activity change, negative = inhibition” value was -30.4% (inactive).
The value for `CC(C)Oc1ccc(C(CC(=O)NCc2ccco2)c2ccccc2)cc1` (configuration not stated) was 6.23% (inactive); that for `COc1ccc2c(c1)[nH]c1c(Cl)ncnc12` was 5.9% (inactive).
The value for `CCOC(=O)c1ccc(NC(=S)Nc2ccc(Br)cc2N)cc1` was -4.3% (inactive); that for `COc1ccc(-n2ccc(-c3nn(-c4cccc(C(F)(F)F)c4)ccc3=O)n2)cc1` was 4.68% (inactive); that for `Cc1ccc(/C=c2\sc3n(c2=O)CN(c2ccc(Br)cc2)CN=3)o1` was -30.4% (inactive).
Consider `O=C(O)c1ccc2c(c1)S(=O)(=O)c1cc(Cl)ccc1C2=O`, for which the “activity change, negative = inhibition” value is 6.12% (inactive).
The value for `CCCCn1c(NCCO)nc2ccccc21` was -2.66% (inactive).
`Clc1ccc2[nH]c3c(c2c1)CCc1cn[nH]c1-3`: the “activity change, negative = inhibition” value was -37.9% (inactive).
The value for `Cc1ccccc1/C=N/Nc1ncnc2nc[nH]c12` was -20.2% (inactive); that for `CC(=O)c1ccc(NC(=S)Nc2ccc3cn[nH]c3c2)cc1` was -17.4% (inactive); that for `COc1ccc(N=Nc2c(C)n[nH]c2C)cc1` was 4.04% (inactive).
Turning to `N#CCC(N)=C(C#N)C#N`, the “activity change, negative = inhibition” value is -1.58% (inactive).
Regarding `CC1OC(OCC2OC(Oc3c(-c4ccc(O)cc4)oc4cc(O)cc(O)c4c3=O)C(O)C(O)C2O)C(O)C(O)C1O` (configuration not stated), the “activity change, negative = inhibition” value was -20% (inactive).
The value for `CCCCn1c(N2CCC(Cc3ccccc3)CC2)nc2c1c(=O)[nH]c(=O)n2C` was -5.72% (inactive); that for `Cc1cccc(OCC(=O)Nc2nc3ccc([N+](=O)[O-])cc3s2)c1` was 5.01% (inactive).
Consider `COc1ccc(-c2ccc(=O)n(Cc3cccc([N+](=O)[O-])c3)n2)cc1`, for which the “activity change, negative = inhibition” value is -43.7% (inactive).
The value for `CC1(C)Nc2ccc(O)cc2-c2c1ssc2=S` was -1.72% (inactive); that for `CCC(C)CCN1C(Nc2ccccc2)=NC[C@@H]1Cc1ccccc1` (some centres not stated) was -7.86% (inactive); that for `COc1ccc(N2C(=O)C3CCCN3C2c2cc(OC)c(OC)c(OC)c2)cc1` (configuration not stated) was 1.89% (inactive).
